Measurements reported in PubChem BioAssay AID1159580 (chemical genetic matrix, 2015).
Where “and” joins values, the source holds several entries; their conditions need not be identical. Equal entries are not always repeated. Among all 5,500 compounds or so, about 2,000 (36%) were called active. Roughly 18% stayed inconclusive and do not appear here. No stated cut-off is given here; in the data, active means normalized growth mostly below about 0.91 (no sharp cut-off); inconclusive means no clear call, values can overlap the other calls; inactive means mostly above about 0.92. The list shows a part of the results.

Test: chemical genetic growth profiling, strain panel (AID 1159580);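 further: tested at 20 µM; growth read once vehicle control cultures reached saturation at 30 °C; 1 = growth at the plate median or of vehicle wells; lower values mean less growth of the strain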
Conditions: growth OD

Measured: normalized growth

CN(C)CCC=C1c2ccccc2CCc2ccccc21
active: S. cerevisiae deletion strains, locus YNL209W, strain ssb2, hits give low values 0.897
inactive: S. cerevisiae deletion strains, locus YJR066W, strain TOR1, hits give low values 0.983 | S. cerevisiae deletion strains, locus YJR075W, strain HOC1, hits give low values 0.981 | S. cerevisiae deletion strains, locus YKL009W, strain mrt4, hits give low values 0.998 | S. cerevisiae deletion strains, locus YKL068W, hits give low values 0.998 | S. cerevisiae deletion strains, locus YKL085W, strain MDH1 (second series), hits give low values 0.996 | S. cerevisiae deletion strains, locus YKL085W, strain MDH1, hits give low values 0.996 | S. cerevisiae deletion strains, locus YKL160W, strain elf1, hits give low values 1.01 | S. cerevisiae deletion strains, locus YKL190W, strain CNB1, hits give low values 1.01 | S. cerevisiae deletion strains, locus YKR001C, strain vps1, hits give low values 0.985 | S. cerevisiae deletion strains, locus YKR026C, strain gcn3, hits give low values 0.998 | S. cerevisiae deletion strains, locus YKR091W, strain srl3, hits give low values 0.964 | S. cerevisiae deletion strains, locus YLL001W, strain dnm1, hits give low values 1.02 | S. cerevisiae deletion strains, locus YLL026W, hits give low values 1 | S. cerevisiae deletion strains, locus YLL041C, strain sdh2, hits give low values 0.986 | S. cerevisiae deletion strains, locus YLR027C, strain aat2, hits give low values 0.997 | S. cerevisiae deletion strains, locus YLR039C, strain RIC1, hits give low values 1.05 | S. cerevisiae deletion strains, locus YLR058C, strain SHM2, hits give low values 1.01 | S. cerevisiae deletion strains, locus YLR102C, strain apc9, hits give low values 0.987 | S. cerevisiae deletion strains, locus YLR113W, strain HOG1, hits give low values 1.02 | S. cerevisiae deletion strains, locus YLR221C, strain rsa3, hits give low values 0.94 | S. cerevisiae deletion strains, locus YLR258W, strain gsy2, hits give low values 0.972 | S. cerevisiae deletion strains, locus YLR262C, strain YPT6 (second series), hits give low values 1.06 | S. cerevisiae deletion strains, locus YLR262C, strain YPT6, hits give low values 1.1 | S. cerevisiae deletion strains, locus YLR268W, strain sec22, hits give low values 0.998 | S. cerevisiae deletion strains, locus YLR320W, strain mms22, hits give low values 0.95 | S. cerevisiae deletion strains, locus YLR330W, strain CHS5, hits give low values 1.01 | S. cerevisiae deletion strains, locus YLR342W, strain FKS1 (second series), hits give low values 0.981 | S. cerevisiae deletion strains, locus YLR342W, strain FKS1, hits give low values 0.963 | S. cerevisiae deletion strains, locus YLR357W, strain rsc2, hits give low values 0.92 | S. cerevisiae deletion strains, locus YLR370C, strain arc18, hits give low values 0.956 | S. cerevisiae deletion strains, locus YLR371W, strain rom2, hits give low values 1 | S. cerevisiae deletion strains, locus YLR384C, strain iki3, hits give low values 0.988 | S. cerevisiae deletion strains, locus YLR418C, strain cdc73, hits give low values 0.985 | S. cerevisiae deletion strains, locus YML016C, strain PPZ1, hits give low values 1 | S. cerevisiae deletion strains, locus YML032C, strain rad52, hits give low values 0.993 | S. cerevisiae deletion strains, locus YML120C, strain ndi1, hits give low values 0.986 | S. cerevisiae deletion strains, locus YML124C, strain tub3, hits give low values 0.99 | S. cerevisiae deletion strains, locus YMR058W, strain fet3, hits give low values 0.979 | S. cerevisiae deletion strains, locus YMR078C, strain ctf18, hits give low values 1 | S. cerevisiae deletion strains, locus YMR125W, strain sto1, hits give low values 0.924 | S. cerevisiae deletion strains, locus YMR129W, hits give low values 0.971 | S. cerevisiae deletion strains, locus YMR205C, strain PFK2, hits give low values 0.995 | S. cerevisiae deletion strains, locus YMR223W, strain ubp8, hits give low values 1 | S. cerevisiae deletion strains, locus YMR231W, strain pep5, hits give low values 0.987 | S. cerevisiae deletion strains, locus YMR263W, strain SAP30, hits give low values 1.01 and 1.02 | S. cerevisiae deletion strains, locus YMR307W, strain GAS1, hits give low values 1.04 and 1.01 | S. cerevisiae deletion strains, locus YNL067W, strain RPL9B, hits give low values 1.01 | S. cerevisiae deletion strains, locus YNL071W, strain lat1, hits give low values 0.998 | S. cerevisiae deletion strains, locus YNL153C, strain GIM3, hits give low values 1 and 0.972 | S. cerevisiae deletion strains, locus YNL175C, strain NOP13, hits give low values 1.01 | S. cerevisiae deletion strains, locus YNL183C, strain NPR1, hits give low values 0.998 | S. cerevisiae deletion strains, locus YNL197C, strain WHI3, hits give low values 1.06 | S. cerevisiae deletion strains, locus YNL224C, strain SQS1, hits give low values 1.03 | S. cerevisiae deletion strains, locus YNL233W, strain BNI4, hits give low values 1.01 | S. cerevisiae deletion strains, locus YNL248C, strain rpa49, hits give low values 0.915 | S. cerevisiae deletion strains, locus YNL250W, strain rad50, hits give low values 0.995 | S. cerevisiae deletion strains, locus YNL271C, strain bni1, hits give low values 1 | S. cerevisiae deletion strains, locus YNL298W, strain CLA4, hits give low values 0.991 | S. cerevisiae deletion strains, locus YNL307C, strain MCK1, hits give low values 0.999 | S. cerevisiae deletion strains, locus YNL322C, strain KRE1 (second series), hits give low values 0.997 | S. cerevisiae deletion strains, locus YNL322C, strain KRE1, hits give low values 1.01 | S. cerevisiae deletion strains, locus YNR049C, strain mso1, hits give low values 0.974 | S. cerevisiae deletion strains, locus YNR052C, strain pop2, hits give low values 0.998 | S. cerevisiae deletion strains, locus YOL012C, strain htz1 1.09 | S. cerevisiae deletion strains, locus YOL147C, strain pex11, hits give low values 1 | S. cerevisiae deletion strains, locus YOR001W, strain rrp6, hits give low values 0.971 | S. cerevisiae deletion strains, locus YOR061W, strain CKA2, hits give low values 1.01 | S. cerevisiae deletion strains, locus YOR069W, strain VPS5, hits give low values 1.01 | S. cerevisiae deletion strains, locus YOR070C, strain gyp1, hits give low values 0.975 | S. cerevisiae deletion strains, locus YOR080W, strain dia2, hits give low values 0.987 | S. cerevisiae deletion strains, locus YOR083W, strain WHI5 (second series), hits give low values 1.08 | S. cerevisiae deletion strains, locus YOR083W, strain WHI5, hits give low values 0.975 | S. cerevisiae deletion strains, locus YOR106W, strain vam3, hits give low values 0.96 | S. cerevisiae deletion strains, locus YOR136W, strain idh2, hits give low values 0.984 | S. cerevisiae deletion strains, locus YOR144C, strain elg1, hits give low values 0.977 | S. cerevisiae deletion strains, locus YOR184W, strain ser1, hits give low values 0.991 | S. cerevisiae deletion strains, locus YOR231W, strain MKK1, hits give low values 1.05 | S. cerevisiae deletion strains, locus YOR265W, strain rbl2, hits give low values 0.98 | S. cerevisiae deletion strains, locus YOR270C, strain vph1, hits give low values 0.87 | S. cerevisiae deletion strains, locus YOR290C, strain snf2, hits give low values 0.938 | S. cerevisiae deletion strains, locus YOR316C, strain cot1, hits give low values 0.993 | S. cerevisiae deletion strains, locus YPL051W, strain arl3, hits give low values 0.957 | S. cerevisiae deletion strains, locus YPL078C, strain atp4, hits give low values 0.994 | S. cerevisiae deletion strains, locus YPL106C, strain sse1, hits give low values 0.987 | S. cerevisiae deletion strains, locus YPL240C, strain hsp82, hits give low values 0.991 | S. cerevisiae deletion strains, locus YPL256C, strain CLN2, hits give low values 1.06 | S. cerevisiae deletion strains, locus YPR119W, strain clb2, hits give low values 1 | S. cerevisiae deletion strains, locus YPR141C, strain kar3, hits give low values 1 | S. cerevisiae deletion strains, locus YPR163C, strain tif3, hits give low values 0.999 | S. cerevisiae deletion strains, locus YPR167C, strain met16, hits give low values 1 | S. cerevisiae deletion strains, strain wtn01, hits give low values 0.982 | S. cerevisiae strains, strain wild type, hits give low values 1.01
